# Laboratory results reported in PubChem BioAssay (EPA / NIEHS).
# Calls of active or inactive are those of the source. How the source made its calls: active means hit-call score of the fitted dose curve at least 0.9, where 1 is the maximum; inactive means score below 0.9.
# What was measured:
# [1] = read-out: Vascular cell adhesion molecule 1 (VCAM1), VCAM1 (gene 7412); assay: BSK_CASM3C_VCAM1: BioMAP Diversity Plus: CASM3C Assay for Vascular cell adhesion molecule 1 (VCAM1) Biomarker Activity (AID 2283055); conditions: primary human coronary artery smooth muscle cells; actives raise or lower the signal;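 further: VCAM-1 protein level quantified by ELISA on the cells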
# [2] = read-out: Collagen III, COL3A1 (gene 1281); assay: BSK_hDFCGF_CollagenIII: BioMAP Diversity Plus: hDFCGF Assay for Collagen III Biomarker Activity (AID 2283056); conditions: primary human foreskin fibroblasts; actives raise or lower the signal
# In short: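 ELISA read-out of collagen III from human skin fibroblast cultures sampled 24 h post-dosing. Values were derived by bidirectional fitting relative to the DMSO vehicle control.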
# [3] = read-out: Epidermal growth factor receptor (EGFR), EGFR (gene 1956); assay: BSK_hDFCGF_EGFR: BioMAP Diversity Plus: hDFCGF Assay for Epidermal growth factor receptor (EGFR) Biomarker Activity (AID 2283057); conditions: primary human foreskin fibroblasts; actives raise or lower the signal
# In short: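 Primary human foreskin fibroblasts were exposed to compound for 24 h, after which cell-surface EGFR was quantified by ELISA. Activity was fitted bidirectionally against the DMSO negative control as baseline.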
# [4] = read-out: Interleukin-8 (IL8), CXCL8 (gene 3576); assay: BSK_hDFCGF_IL8: BioMAP Diversity Plus: hDFCGF Assay for Interleukin-8 (IL8) Biomarker Activity (AID 2283058); conditions: primary human foreskin fibroblasts; actives raise or lower the signal
# In short: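 Cells used are human skin primary fibroblasts. Chemical is added, cultures run 24 h, then IL-8 is quantified by ELISA, and gain or loss versus DMSO control is fitted in both directions.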
# [5] = BSK_hDFCGF_Proliferation: Cell Proliferation Assessment in the BioMAP Diversity Plus: hDFCGF Assay (AID 2283059); conditions: primary human foreskin fibroblasts;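 further: curves fitted for both rise and fall of signal versus DMSO baseline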
# In short: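 Steps: dose primary human dermal fibroblasts (foreskin); […] fix in 10% TCA; stain with 0.1% SRB; read 560 nm; fit gain or loss of signal against DMSO.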
# [6] = read-out: Macrophage colony-stimulating factor (MCSF), CSF1 (gene 1435); assay: BSK_hDFCGF_MCSF: BioMAP Diversity Plus: hDFCGF Assay for Macrophage colony-stimulating factor (MCSF) Biomarker Activity (AID 2283060); conditions: primary human foreskin fibroblasts; actives raise or lower the signal
# In short: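 Primary human foreskin fibroblasts dosed with chemical; 24 h later, M-CSF quantified by ELISA; curves fitted in both directions vs DMSO negative control.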
# [7] = BSK_hDFCGF_SRB: Viability Assessment in the BioMAP Diversity Plus: hDFCGF Assay (AID 2283061); conditions: primary human foreskin fibroblasts;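 further: cells exposed to compound for 24 h before the read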
# In short: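 Readout is SRB absorbance at 560 nm, reflecting total protein in parallel cultures of human foreskin fibroblasts harvested 24 h after chemical dosing. Activity was fitted bidirectionally relative to DMSO.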
# [8] = read-out: TIMP metallopeptidase inhibitor 1 (TIMP1), TIMP1 (gene 7076); assay: BSK_hDFCGF_TIMP1: BioMAP Diversity Plus: hDFCGF Assay for TIMP metallopeptidase inhibitor 1 (TIMP1) Biomarker Activity (AID 2283062); conditions: primary human foreskin fibroblasts; actives raise or lower the signal
# In short: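 Human skin fibroblasts (primary), hDFCGF system; compound exposure 24 h; TIMP-1 by ELISA; bidirectional fit vs DMSO negative control; overt cytotoxicity by SRB in parallel wells.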
# [9] = read-out: Monokine induced gamma interferon (MIG), CXCL9 (gene 4283); assay: BSK_hDFCGF_MIG: BioMAP Diversity Plus: hDFCGF Assay for Monokine induced gamma interferon (MIG) Biomarker Activity (AID 2283063); conditions: primary human foreskin fibroblasts; actives raise or lower the signal
# In short: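 Chemicals were added to primary human foreskin fibroblast cultures, which were sampled 24 h later. MIG levels were then quantified by ELISA and responses fitted in both directions relative to DMSO.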
# [10] = read-out: Matrix Metallopeptidase 1 (MMP1), MMP1 (gene 4312); assay: BSK_hDFCGF_MMP1: BioMAP Diversity Plus: hDFCGF Assay for Matrix Metallopeptidase 1 (MMP1) Biomarker Activity (AID 2283064); conditions: primary human foreskin fibroblasts; actives raise or lower the signal
# In short: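 Primary human foreskin fibroblasts in the hDFCGF system were dosed with test chemical, and MMP1 was measured by ELISA 24 h later. Values come from bidirectional curve fitting against the DMSO baseline.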
# [11] = read-out: Vascular cell adhesion molecule 1 (VCAM1), VCAM1 (gene 7412); assay: BSK_hDFCGF_VCAM1: BioMAP Diversity Plus: hDFCGF Assay for Vascular cell adhesion molecule 1 (VCAM1) Biomarker Activity (AID 2283065); conditions: primary human foreskin fibroblasts; actives raise or lower the signal;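 on AC50: VCAM-1 protein level quantified by ELISA after 24 h chemical exposure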
# In short: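 Human foreskin fibroblast primary cells, chemical exposure 24 h; VCAM-1 by ELISA; bidirectional fit, DMSO = negative control/baseline.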
# [12] = read-out: Plasminogen activator inhibitor-1 (PAI1), SERPINE1 (gene 5054); assay: BSK_hDFCGF_PAI1: BioMAP Diversity Plus: hDFCGF Assay for Plasminogen activator inhibitor-1 (PAI1) Biomarker Activity (AID 2283066); conditions: primary human foreskin fibroblasts; actives raise or lower the signal
# In short: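 Human foreskin fibroblasts in the hDFCGF system were dosed with compound for 24 h; PAI-1 was quantified by ELISA. Bidirectional curve fitting used DMSO as negative control and baseline.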
# [13] = read-out: Intercellular Adhesion Molecule 1 (ICAM1), ICAM1 (gene 3383); assay: BSK_KF3CT_ICAM1: BioMAP Diversity Plus: KF3CT Assay for Intercellular Adhesion Molecule 1 (ICAM1) Biomarker Activity (AID 2283067); conditions: primary human keratinocytes with fibroblasts; actives raise or lower the signal
# In short: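 ICAM-1 levels are measured by ELISA 24 h after dosing a primary human co-culture of keratinocytes and foreskin fibroblasts. Activity in either direction is fitted relative to DMSO vehicle.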
# [14] = BSK_KF3CT_SRB: Viability Assessment in the BioMAP Diversity Plus: KF3CT Assay (AID 2283069); conditions: primary human keratinocytes with fibroblasts;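 further: total protein by sulforhodamine B staining as a cytotoxicity measure; read 24 h after compound addition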
# In short: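 Human primary keratinocyte plus foreskin fibroblast co-culture exposed to chemicals for 24 h. Total protein measured by 0.1% sulforhodamine B staining after 10% TCA fixation, read at 560 nm; bidirectional fitting versus DMSO baseline.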
# [15] = read-out: Interleukin-1 alpha (IL1a), IL1A (gene 3552); assay: BSK_KF3CT_IL1a: BioMAP Diversity Plus: KF3CT Assay for Interleukin-1 alpha (IL1a) Biomarker Activity (AID 2283070); conditions: primary human keratinocytes with fibroblasts; actives raise or lower the signal
# In short: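 Human keratinocyte plus foreskin fibroblast primary co-culture, sampled 24 h after chemical dosing. IL-1a measured by ELISA; responses fitted bidirectionally against DMSO baseline (negative control), so gain or loss of signal both count.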
# [16] = read-out: TIMP metallopeptidase inhibitor 2 (TIMP2), TIMP2 (gene 7077); assay: BSK_KF3CT_TIMP2: BioMAP Diversity Plus: KF3CT Assay for TIMP metallopeptidase inhibitor 2 (TIMP2) Biomarker Activity (AID 2283071); conditions: primary human keratinocytes with fibroblasts; actives raise or lower the signal
# In short: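 Human primary keratinocyte/foreskin fibroblast co-culture dosed with chemical and sampled at 24 h. TIMP-2 levels quantified by ELISA; bidirectional fitting against DMSO negative control as baseline.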
# [17] = read-out: Transforming growth factor beta 1 (TGFb1), TGFB1 (gene 7040); assay: BSK_KF3CT_TGFb1: BioMAP Diversity Plus: KF3CT Assay for Transforming growth factor beta 1 (TGFb1) Biomarker Activity (AID 2283072); conditions: primary human keratinocytes with fibroblasts; actives raise or lower the signal
# In short: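 Human keratinocyte plus foreskin fibroblast primary co-culture, dosed with chemical for 24 h. TGF-b1 quantified by ELISA. Activity fitted bidirectionally against DMSO negative control as baseline.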
# [18] = read-out: C-C motif chemokine 2 (Homo sapiens) (UniProt P13500); assay: BSK_KF3CT_MCP1: BioMAP Diversity Plus: KF3CT Assay for Monocyte Chemoattractant Protein 1 (MCP1/CCL2) Biomarker Activity (AID 2283073); conditions: primary human keratinocytes with fibroblasts; actives raise or lower the signal
# In short: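 ELISA readout of MCP-1 after 24 h chemical dosing of a human skin primary co-culture of keratinocytes and foreskin fibroblasts. Activity was fitted in both directions against DMSO.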
# [19] = read-out: Matrix Metallopeptidase 9 (MMP9), MMP9 (gene 4318); assay: BSK_KF3CT_MMP9: BioMAP Diversity Plus: KF3CT Assay for Matrix Metallopeptidase 9 (MMP9) Biomarker Activity (AID 2283074); conditions: primary human keratinocytes with fibroblasts; actives raise or lower the signal;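 on AC50: MMP9 protein level quantified by ELISA in the co-culture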
# In short: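 Keratinocyte plus foreskin fibroblast human primary skin co-culture was dosed with chemical and MMP-9 was quantified by ELISA 24 h later. Bidirectional curve fitting used DMSO as negative control and activity baseline.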
# [20] = read-out: Interferon-gamma inducible Protein 10 (IP10), CXCL10 (gene 3627); assay: BSK_KF3CT_IP10: BioMAP Diversity Plus: KF3CT Assay for Interferon-gamma inducible Protein 10 (IP10) Biomarker Activity (AID 2283068); conditions: primary human keratinocytes with fibroblasts; actives raise or lower the signal
# In short: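 KF3CT co-culture (keratinocytes + foreskin fibroblasts), 24 h compound, IP-10 by ELISA; bidirectional fit vs DMSO baseline.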
structure (smiles),measurement,setting,value
CCOP(=O)(OCC)SCCSCC,outcome,[1],inactive
same,outcome,[2],inactive
same,outcome,[3],inactive
same,outcome,[4],inactive
same,outcome,[5],inactive
same,outcome,[6],inactive
same,outcome,[7],inactive
same,outcome,[8],inactive
same,outcome,[9],inactive
same,outcome,[10],inactive
same,outcome,[11],inactive
same,outcome,[12],inactive
same,outcome,[13],inactive
same,outcome,[14],inactive
same,outcome,[15],inactive
same,outcome,[16],inactive
same,outcome,[17],inactive
same,outcome,[18],inactive
same,outcome,[19],inactive
O=S(=O)(C(Cl)(Cl)Cl)C(Cl)(Cl)Cl,AC50,[1],1410 nM (active)
same,AC50,[2],2270 nM (active)
same,AC50,[3],1550 nM (active)
same,AC50,[4],3560 nM (active)
same,AC50,[5],83.1 nM (active)
same,AC50,[6],2300 nM (active)
same,AC50,[7],1520 nM (active)
same,AC50,[8],1720 nM (active)
same,AC50,[9],2360 nM (active)
same,AC50,[10],2800 nM (active)
same,AC50,[11],2020 nM (active)
same,AC50,[12],1110 nM (active)
same,AC50,[13],2150 nM (active)
same,AC50,[20],2990 nM (active)
same,AC50,[14],2480 nM (active)
same,AC50,[15],1670 nM (active)
same,AC50,[16],2250 nM (active)
same,outcome,[17],inactive
same,AC50,[18],2370 nM (active)
same,AC50,[19],2220 nM (active)
Nc1c(Oc2ccccc2)cc(O)c2c1C(=O)c1ccccc1C2=O,outcome,[1],inactive
same,outcome,[2],inactive
same,outcome,[3],inactive
same,outcome,[4],inactive
same,outcome,[5],inactive
same,AC50,[6],10000 nM (active)
same,outcome,[7],inactive
same,outcome,[8],inactive
same,AC50,[9],15600 nM (active)
same,outcome,[10],inactive
same,AC50,[11],15800 nM (active)
same,outcome,[12],inactive
same,outcome,[13],inactive
same,outcome,[20],inactive
same,outcome,[14],inactive
same,outcome,[15],inactive
same,AC50,[16],549 nM (active)
same,outcome,[17],inactive
same,outcome,[18],inactive
same,outcome,[19],inactive
CC(C)(C)c1cc([N+](=O)[O-])cc(C(C)(C)C)c1O,outcome,[1],inactive
same,outcome,[2],inactive
same,outcome,[3],inactive
same,outcome,[4],inactive
same,outcome,[5],inactive
same,outcome,[6],inactive
same,outcome,[7],inactive
same,outcome,[8],inactive
same,outcome,[9],inactive
same,outcome,[10],inactive
same,outcome,[11],inactive
same,outcome,[12],inactive
same,outcome,[13],inactive
same,AC50,[20],65.2 nM (active)
same,outcome,[14],inactive
same,outcome,[15],inactive
same,AC50,[16],20000 nM (active)
same,outcome,[17],inactive
same,AC50,[18],30700 nM (active)
same,AC50,[19],11300 nM (active)
COCC(=O)N(c1c(C)cccc1C)[C@H](C)C(=O)OC,outcome,[1],inactive
same,outcome,[2],inactive
same,outcome,[3],inactive
same,outcome,[4],inactive
same,outcome,[5],inactive
same,outcome,[6],inactive
same,outcome,[7],inactive
same,outcome,[8],inactive
same,outcome,[9],inactive
same,outcome,[10],inactive
same,outcome,[11],inactive
same,outcome,[12],inactive
same,outcome,[13],inactive
same,outcome,[20],inactive
same,outcome,[14],inactive
same,outcome,[15],inactive
same,outcome,[16],inactive
same,outcome,[17],inactive
same,outcome,[18],inactive
same,outcome,[19],inactive
Cc1ccc2nc3sc(=O)sc3nc2c1,outcome,[1],inactive
same,outcome,[2],inactive
same,outcome,[3],inactive
same,outcome,[4],inactive
same,AC50,[5],5000 nM (active)
same,outcome,[6],inactive
same,outcome,[7],inactive
same,outcome,[8],inactive
same,AC50,[9],7300 nM (active)
same,outcome,[10],inactive
same,AC50,[11],5000 nM (active)
same,outcome,[12],inactive
same,AC50,[13],3160 nM (active)
same,outcome,[20],inactive
same,outcome,[14],inactive
same,AC50,[15],5000 nM (active)
same,AC50,[16],2500 nM (active)
same,outcome,[17],inactive
same,outcome,[18],inactive
